Laboratory results taken from PubChem BioAssay AID1619 (SRMLSC, 2009).
Out of some 220,000 compounds screened, about 830 (0.38%) were called active. Not all results are given here. Results with a measured potency or affinity are listed apart. Values without a mark were called inactive.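 Rule for the calls: active = compound inhibiting the enzyme by more than half at any dose during confirmatory dose-response retesting; inconclusive = strong single-dose inhibitors picked by rank but not retested; inactive = the rest.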

Each compound was assayed against Leucine aminopeptidase (Plasmodium falciparum (isolate 3D7)) (UniProt Q8IL11) (assay: P. falciparum M17LAP inhibitors, primary screen, biochemical, fluorogenic H-Leu-NHMec substrate, 1536-well (AID 1619;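 note: plate controls were full reaction with DMSO carrier for no effect and no enzyme background for full effect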)). Conditions: recombinant M17LAP, H-Leu-NHMec fluorogenic kinetic assay; at 30 µM; active compounds read high.
Leucine aminopeptidase (Plasmodium falciparum (isolate 3D7)), sequence (Q8IL11 whole entry, looked up): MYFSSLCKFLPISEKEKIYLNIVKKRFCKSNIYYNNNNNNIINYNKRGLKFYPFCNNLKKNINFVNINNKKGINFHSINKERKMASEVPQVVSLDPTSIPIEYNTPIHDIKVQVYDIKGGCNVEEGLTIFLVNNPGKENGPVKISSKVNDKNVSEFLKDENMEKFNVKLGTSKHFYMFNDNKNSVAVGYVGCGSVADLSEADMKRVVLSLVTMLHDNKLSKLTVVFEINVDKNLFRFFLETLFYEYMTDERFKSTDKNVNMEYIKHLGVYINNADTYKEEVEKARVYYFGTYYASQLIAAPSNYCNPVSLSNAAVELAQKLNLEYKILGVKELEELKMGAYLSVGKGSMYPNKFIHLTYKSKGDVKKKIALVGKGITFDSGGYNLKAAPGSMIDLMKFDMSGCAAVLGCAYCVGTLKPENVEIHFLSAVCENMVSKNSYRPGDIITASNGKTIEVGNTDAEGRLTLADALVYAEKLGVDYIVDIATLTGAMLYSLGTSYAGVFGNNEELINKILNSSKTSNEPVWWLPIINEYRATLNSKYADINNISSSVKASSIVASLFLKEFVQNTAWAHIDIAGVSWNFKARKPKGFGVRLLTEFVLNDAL

Row | Compound | inhibition [%]
1 | CSc1cccc(NC(=O)C2CCN(S(=O)(=O)c3ccc(F)cc3)CC2)c1 | -0.52
2 | COc1cccc(C(=O)NCC2CCN(c3ccc(S(=O)(=O)N4CCOCC4)cc3)CC2)c1 | 4
3 | CN(C)S(=O)(=O)c1ccc(C(=O)NC(=O)CSc2ccccc2)cc1 | 6.97
4 | CC1=NNC(=O)C1CC(=O)N/N=C/c1ccncc1 (configuration not stated) | -2.88
5 | C/C(=N\NC(=O)C1=NNC(=O)C1C)c1cccs1 (configuration not stated) | 24.2
6 | CC1=NNC(=O)C1CC(=O)N/N=C/c1ccc(C)o1 (configuration not stated) | 5.16
7 | CC1=NNC(=O)C1CC(=O)N/N=C/c1cccs1 (configuration not stated) | 5.62
8 | Cc1ccc(/C=C/C(=O)NCCCc2ccccc2)cc1 | -0.31
9 | CCc1ccccc1NC(=O)CC1S/C(=N\c2nccs2)N(CC)C1=O (configuration not stated) | 0.04
10 | COc1ccc2cc(C)c(SCC(=O)Nc3cc(C)on3)nc2c1 | -7.8
11 | CCc1cc2ccc(C)cc2nc1SCC(=O)Nc1c[nH]c(=O)[nH]c1=O | 21.2
12 | CCc1ccc2c(c1)cc(C)c1nnc(SCC(=O)Nc3cc(OC)c(OC)cc3C(=O)O)n12 | 7.71
13 | CCc1cc2cc3c(cc2nc1SCC(=O)Nc1nccs1)OCO3 | -1.06
14 | Cc1ccc2cc(C)c(SCC(=O)Nc3ccc(S(=O)(=O)N4CCCC4)cc3)nc2c1 | -14.9
15 | COc1cc(NC(=O)CSc2nnc3c(C)cc4c(C)ccc(C)c4n23)c(C(=O)O)cc1OC | 3.38
16 | CCc1cc2ccc(C)cc2nc1SCC(=O)Nc1cc(C)on1 | -2.5
17 | CCc1cc2cc3c(cc2nc1SCC(=O)Nc1cc(C)on1)OCO3 | 7.57
18 | Cc1ccccc1OCCCCn1c(CO)nc2ccccc21 | 5.4
19 | CN(Cc1ccccc1)C(=O)Cn1c(=O)oc2cc(S(=O)(=O)NCc3ccccc3)ccc21 | -8.79
20 | Nc1cc(=O)[nH]c(SCC(=O)Nc2ccc(S(=O)(=O)N3CCCCC3)cc2)n1 | 10.7
21 | CCOc1ccc(N2C(=O)CC(NCCc3ccncc3)C2=O)cc1 (configuration not stated) | 3.75
22 | CN1CC(=O)N(CCOc2ccccc2)C1=O | 5.27
23 | CN1CCN(c2ccccc2NC(=O)c2cccc([N+](=O)[O-])c2)CC1 | -3.18
24 | C/C(=N/NC(=O)Cn1nc2ccccc2n1)c1ccc(F)cc1 | 13.8
25 | CC(C)c1nc(SCC(=O)N2CCCc3ccccc32)c2c(=O)n(C)c(=O)n(C)c2n1 | -8.79

Row | Compound | inhibition [%]
26 | Cc1c(CN2CCC(CO)(CC3CCCCO3)CC2)cnn1C (configuration not stated) | -3.19
27 | Cc1ccc(OCC(=O)N2N=C(C(F)(F)F)CC2(O)C(C)(C)C)cc1C (configuration not stated) | -0.9
28 | CCCCSc1nc(O)cc(=O)n1CC | 16
29 | CCOC(=O)c1sc(NS(=O)(=O)c2ccccc2)nc1C | 23.4
30 | Cc1ccc(S(=O)(=O)Nc2nc(C)c(C(=O)NN)s2)cc1 | 18.9
31 | Cc1ccc(C(=O)Nc2ccc(F)cc2)o1 | 7.81
32 | O=C(Nc1ccc2c(c1)OCCO2)NC1CCCCC1 | 53.6
33 | O=C(Nc1ccc2c(c1)OCCO2)C1CCC1 | -5.9
34 | O=C(Nc1ccc2c(c1)OCCO2)C1CC1c1ccccc1 (configuration not stated) | -1.74
35 | O=C(O)CCNc1ccc2c(c1)OCCO2 | 13.7
36 | CC1=C(C)CC(C(=O)Nc2ccc3c(c2)OCO3)C(C(=O)O)C1 (configuration not stated) | 8.14
37 | O=C(O)CCCCCNS(=O)(=O)c1ccc2c(c1)OCCO2 | -3.71
38 | O=C(c1cc(-c2ccc(F)cc2)on1)N1CCCc2ccccc21 | 1.4
39 | CCCCOCCCNC(=O)C1CCCCC1 | -2.13
40 | C=CCn1cnc2c(nnn2-c2ccc(Cl)cc2)c1=O | 1.25
41 | O=C(CSCc1cc(=O)[nH][nH]1)Nc1ccc(F)cc1 | 5.96
42 | CCCCc1ccc(NC(=O)CC(C)=O)cc1 | 7.92
43 | Cc1c(Cl)cccc1NC(=O)CSC(N)=O | 3.23
44 | Cc1c(Cl)cccc1NC(=O)CSCC(N)=O | -1.74
45 | O=C(Nc1ccc(F)cc1F)N1CCC(c2nc3ccccc3o2)CC1 | 2.14
46 | CCOCCCn1c(=S)[nH]c2cc(C(=O)NCC(OC)OC)ccc2c1=O | 1.45
47 | Cc1cc(OCC(=O)N2CCOCC2)ccc1NC(=O)C1CCCCC1 | 5.24
48 | NC(=O)COC(=O)c1ccccc1OCc1ccccc1 | 13.1
49 | O=C(OCC(=O)N1CCN(C(=O)c2ccco2)CC1)c1ccccc1OCc1ccccc1 | 7.24
50 | CC(c1ccccc1)n1c(-c2cccs2)nc2c(c(=O)c3ccccc3n2C)c1=O (configuration not stated) | 7.83

Row | Compound | inhibition [%]
51 | CCOc1ccc(C(C(=O)Nc2ccc(F)cc2)N(C(=O)Cn2nnc3ccccc32)C2CC2)cc1 (configuration not stated) | 6.8
52 | CC1CCC2(CC1)NC(=O)N(CC(=O)Nc1ccc3c(c1)CCC3)C2=O (configuration not stated) | -3.16
53 | CC1CCCCN1CC(=O)Nc1ccc(N2CCCCCC2)cc1 (configuration not stated) | 37.6
54 | CC1CCCCC12NC(=O)N(CC(=O)Nc1ccc(N3CCOCC3)cc1)C2=O (configuration not stated) | 22
55 | O=C(CN1CCCCC1)Nc1ccc(N2CCCCCC2)cc1 | 43.3
56 | O=C(CCN1C(=O)C2C3C=CC(C3)C2C1=O)Nc1ccc2c(c1)OCO2 (configuration not stated) | -8.11
57 | O=C(CN1C(=O)NC2(CCCCC2)C1=O)Nc1ccc(N2CCOCC2)cc1 | 29.2
58 | CC1CCC2(CC1)NC(=O)N(CC(=O)NC(=O)Nc1ccc3c(c1)OCCO3)C2=O (configuration not stated) | 2.34
59 | O=C(CN1C(=O)C2C3C=CC(C3)C2C1=O)Nc1ccc(F)cc1 (configuration not stated) | -2.69
60 | Cc1cccn2cc(CCNS(=O)(=O)c3cccc([N+](=O)[O-])c3)nc12 | -1.3
61 | COCCn1c(N)c(N(Cc2ccccc2)C(=O)c2ccc(C#N)cc2)c(=O)[nH]c1=O | 1.64
62 | Cc1nn(C)c(Cl)c1C(=O)NC(C(=O)O)c1ccccc1 (configuration not stated) | -0.49
63 | O=C(O)CSc1nc2ccccc2n1-c1ccccc1 | 6.57
64 | C/C=C/Cn1c(Br)nc2c1c(=O)[nH]c(=O)n2C | 6.95
65 | O=C1c2ccccc2-c2cccc(C(=O)N3CCN(C(=O)c4ccccc4)CC3)c21 | 2.37
66 | CC1=C(C(=O)N2CCOCC2)C(c2ccc(Br)cc2)NC(=S)N1c1ccccc1 (configuration not stated) | 1.22
67 | Nc1nonc1C(=Nc1ccc(Br)cc1)NO | -2.77
68 | COc1ccc(NC(=S)N(Cc2ccc(C)cc2)Cc2ccccn2)cc1 | 4.2
69 | COc1ccc(-c2cc(C(F)(F)F)n3nc(C(=O)O)nc3n2)cc1 | 42.7
70 | NC(=O)CSc1nccn1Cc1ccc(Cl)cc1 | -2.93
71 | O=C(COC(=O)c1cccs1)Nc1ccccc1 | 4.15
72 | CCN(c1ccc(NC(=O)COC(=O)c2cccs2)cc1)C(C)C | 38.8
73 | CNC(=S)N1N=C(c2ccc(C)cc2)CC1c1ccc(Cl)cc1 (configuration not stated) | 5.37
74 | CCOc1[nH]n(-c2ccccc2)c(=O)c1C=Nc1ccc(F)cc1F | 2.5
75 | CCOC(=O)N1CCN(C(=O)/C(=C/c2cccs2)NC(=O)c2cccs2)CC1 | 16.7

Row | Compound | inhibition [%]
76 | CCn1c(=S)[nH]c2sc3c(c2c1=O)CCCCC3 | 3.46
77 | O=c1c2c3c(sc2[nH]c(=S)n1Cc1ccco1)CCC3 | -4.17
78 | O=C(COC(=O)c1ccccc1OCc1ccc(Cl)cc1)NC1CC1 | -0.6
79 | O=C(O)c1sccc1OCc1ccccc1 | -1.01
80 | Cc1ccc(COc2ccsc2C(=O)O)cc1 | -3.31
81 | COc1ccc(C(=O)CSc2n[nH]c(-c3ccncc3)n2)cc1[N+](=O)[O-] | -7.99
82 | Cc1c(Br)c(=O)oc2c(Br)c(O)c(O)cc12 | 45.5
83 | O=c1cc2c(=O)oc3cc(O)c(O)oc3c2c(O)c1O | 33
84 | Cc1ccc(C)c(NC(=O)CSc2nnc(-c3ccco3)o2)c1 | 1.4
85 | Cc1cccc(Nc2nnc(SC/C(O)=C(\C#N)c3nc4ccccc4[nH]3)s2)c1C | -9.64
86 | Cc1cccc(Nc2nnc(SC/C(O)=C(\C#N)c3nc4ccccc4[nH]3)s2)c1 | 19.5
87 | COc1ccc(S(=O)(=O)N2CCOC2CNC(=O)C(=O)NCc2cccnc2)cc1C (configuration not stated) | 10.8
88 | CCn1c(=S)[nH]c2c(c1=O)C(C)(C)Cc1ccccc1-2 | -1.93
89 | CN(C)Cc1nc2c(c(=O)[nH]1)C(C)(C)Cc1ccccc1-2 | -7.27
90 | Cc1ccc(S(=O)(=O)c2nc(C)c3c(n2)CCC3)cc1 | -1.17
91 | CCOC(=O)c1cnc(SCC(=O)Nc2cc(C(F)(F)F)ccc2N2CCOCC2)nc1N | -15.2
92 | CC(=O)/C(C#N)=C1\NC(=O)C(Cc2ccccc2C)S1 (configuration not stated) | 23.4
93 | CC(=O)/C(C#N)=C1\NC(=O)C(Cc2cc(Cl)ccc2Cl)S1 (configuration not stated) | 45.6
94 | COCCCn1c(SCc2cc(=O)[nH]c3ccccc23)nnc1-c1ccco1 | -2.38
95 | COCCSc1nnc(NC(=O)C2CC(=O)N(c3ccc(C)cc3)C2)s1 (configuration not stated) | 1.69
96 | CC(=O)Nc1ccc(S(=O)(=O)Oc2cccc(N3C(=O)C4CC=CCC4C3=O)c2)cc1 (configuration not stated) | 15.9
97 | O=C1C2CC=CCC2C(=O)N1c1cccc(OS(=O)(=O)c2ccc3ccccc3c2)c1 (configuration not stated) | 6.42
